High-throughput results: PubChem, National Center for Advancing Translational Sciences (NCATS)
HT1080-NT tox = kills 2HG-producing HT-1080-NT fibrosarcoma cells; AID 686970; HT-1080-NT fibrosarcoma viability, CellTiter-Glo ATP luminescence, 48 h; hit rate 1.6% among 360,000; Potency, µM (series often up to 46.1 µM), for inactives: at the highest dose activity, negative = less viability, hits mostly cytotoxic;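 note: NT is the 2HG producing partner of a matched IDH1 knockdown line; 0% = DMSO-treated cells and -100% = media-only wells without cells; nearly all actives have a fitted effect of over 55% in size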
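A 48-hour cytotoxicity screen used HT-1080-NT cells plated 2 hours before compound delivery. ATP-based CellTiter-Glo luminescence measured viability, normalized to DMSO and no-cell controls.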
TDP1 cell CPT = growth inhibition of DT40 Tdp1-/-;hTDP1 cells with camptothecin (screen for TDP1 inhibitors); chicken DT40 Tdp1-/-;hTDP1 cells + 20 nM CPT, ATP luminescence, 48 h; AID 686979; Potency, µM (top dose mostly 46.2 µM), for inactives: top-dose activity change, negative = growth inhibition, most hits filed as inhibitors; hit rate 12% among 420,000; note: % is set by controls: 0 for no effect and ±100 for the full control effect; nearly all actives have a fitted effect of over 55% in size
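Chicken DT40 Tdp1-/- cells stably complemented with human TDP1 were seeded at 400 cells/well in medium containing 20 nM camptothecin, exposed to pin-transferred compounds, and grown at 37 °C for at least 48 hr. Viability was read as ATP luminescence.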
TGFb SMAD3 inh = inhibitors of TGF-b signaling | HepG2 CAGA-GFP TGF-b/SMAD3 reporter, GFP fluorescence, 18 h; TGF-beta stimulated, 500 pg/mL final | Potency, µM (doses to about 46.1 µM), for inactives: top-dose activity, negative = inhibition, actives largely listed as inhibitors | hit rate 1.2% among 410,000; note: % is set by controls: 0 for no effect and ±100 for the full control effect; nearly all actives have a fitted effect of over 65% in size
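TGF-beta reporter screen: HEPG2 CAGA-GFP, 1% FBS, 500 pg/mL TGF-beta final, 18 h; per-cell GFP summed per well; curves fitted and categorized by class.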
TDP1 cell noCPT = qHTS for Inhibitors of human tyrosyl-DNA phosphodiesterase 1 (TDP1): qHTS in cells in absence of CPT; DT40 Tdp1-/- hTDP1 cells, no CPT, ATP luminescence, 48 h; Potency, µM (doses to about 46.2 µM), for inactives: at the highest dose activity change, negative = growth inhibition, most hits filed as inhibitors; hit rate 15% among 420,000; AID 686978, 2013; note: % is set by controls: 0 for no effect and ±100 for the full control effect; nearly all actives have a fitted effect of over 55% in size
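Compound effects on proliferation are scored in DT40 Tdp1-/-;hTDP1 cells in the absence of CPT. ATP levels (CellTiter-Glo luminescence) are recorded after a ≥48 hr, 37 °C incubation.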
HT1080 IDH1KD tx = toxicity to HT-1080 IDH1 knockdown cells (counter line) | HT-1080 IDH1 knockdown viability, ATP luminescence, 48 h | Potency, µM (doses to about 46.1 µM), inactives show at the top dose activity, negative = toxicity, actives largely listed as cytotoxic | hit rate 2% among 360,000;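 note: 0% = DMSO wells and -100% = cell-free medium wells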
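In this qHTS, HT-1080 cells depleted of IDH1 are exposed for 48 h at 37 °C to compound titrations. Toxicity is scored from CellTiter-Glo luminescence, with DMSO as full viability and medium alone as none.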
HepG2 tox = HepG2 cytotoxicity, counter-screen for TGF-b inhibitors; Potency, µM (titrated, usually from 46.1 µM), for inactives: at the top dose activity change, negative = cytotoxicity, hits mostly cytotoxic; hit rate 0.76% among 410,000; HepG2 CAGA-GFP viability, ATP luminescence, 18 h; AID 588856
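HepG2 CAGA-GFP cells (1000/well, DMEM with 1% FBS) received compound, then TGF-beta at 500 pg/mL final, and were incubated 18 hours at 37 degrees C. Viability was read by CellTiter-Glo luminescence. Media-only wells were set as complete cell-killing and DMSO as no toxicity.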
* = called active by the depositor; ? = inconclusive; . = no result given; ! = not confirmed by another sample; [ ] = dose if it differs, or a comment. Rows were chosen to be rich in hits. Some 17% of all compounds tested hit in one or more screens of this group. Calls come from the whole dose curve; as a rule, active = well fitted curve in the direction sought with a large enough effect; inconclusive = small, poorly fitted or top-dose-only effect, or another doubt; inactive = no such curve, though single readings can be large; an effect the other way counts as inactive or inconclusive. Potency is the fitted concentration of half-maximal effect.

SMILES	HT1080-NT tox	TDP1 cell CPT	TGFb SMAD3 inh	TDP1 cell noCPT	HT1080 IDH1KD tx	HepG2 tox
NC(c1csc(Nc2nccc(C(F)(F)F)n2)n1)C1CCCCC1 (stereo not drawn)	21µM*	?	?	12µM*	21µM*	-96%
COc1ccc(NC(=O)CN(C)C(=O)Cc2c(C)nc3ccccc3c2C)cc1	-24%	?	-17%	?	-16%	-14%
CCCCNC(=O)CSc1nc2cc3c(cc2c(=O)n1Cc1ccco1)OCO3	12%	18µM*	-20%	16µM*	-8%	2%
COc1cc(/C=C\C(=O)NCc2ccc3c(c2)cc(C)n3C)cc(OC)c1OC	0%	-20%	-5%	26µM*	1%	-90%
CC(=O)N1c2ccccc2CCc2ccc([N+](=O)[O-])cc21	4%	7%	0%	2%	6%	-1%
CCN(CC)C(=O)C1CCCN(Cc2ccc3ccccc3c2)C1 (stereo not drawn)	-5%	-3%	-4%	-23%	-1%	-4%
CCc1ccccc1N(C(=O)CNC(=O)c1ccco1)C(C(=O)NC1CCCC1)c1cccnc1 (stereo not drawn)	19%	-3%	-10%	-19%	28%	-1%
Cc1ccc(C2C(C#N)=C(N)Oc3cc4c(cc32)OCO4)cc1 (stereo not drawn)	?	26µM*	-12%	?	?	-2%
CN1/C(=C\C(=O)CSc2ncn[nH]2)C(C)(C)c2ccccc21	10%	?	-6%	?	-6%	5%
COc1ccc(-c2cc(C)no2)cc1S(=O)(=O)Nc1ccccc1	?	26µM*	-10%	9.2µM*	16µM*	-4%
Cc1ccc(/C=C/C(=O)Nc2sc3c(c2C#N)CCCC3)o1	-4%	?	?	?	-2%	-4%
COc1cc2c(cc1OC)C(C)N(C(=O)CCc1c[nH]c3ccccc13)CC2 (stereo not drawn)	?	?	0%	?	?	-5%
CC1CC(C)CN(CCOCCSc2ccc(Cl)cc2)C1 (stereo not drawn)	?	21µM*	-29%	16µM*	?	-45%
CCC(C)(C)n1nnnc1C(c1cc2ccc(OC)cc2[nH]c1=O)N1CCc2ccccc21 (stereo not drawn)	?	?	?	-25%	11µM*	-1%
OC1(c2cccnc2)CCN(Cc2ccc3c(c2)CN(Cc2ccc4nsnc4c2)CCO3)CC1	.	-5%[9.04 µM]	.	?	.	.
COc1cc(/C=C\c2ccc(OC)cc2OC)cc(OC)c1	.	7.5µM*	.	?	.	.
COc1cc(OC)cc(C(=O)Nc2ccc3c(c2)CCCN3C(=O)c2cccs2)c1	?	18µM*	-4%	23µM*!	?	-23%
O=C(NCCCCCCCN1CCCCCCC1)C(C1CCCCC1)C1CCCCC1	-16%	13µM*	18µM*	15µM*	?	-3%
CCn1c(-c2ccccc2F)nc2cc(NC(C)=O)cc(C(=O)N3CCCCC3c3nccn3C)c21 (stereo not drawn)	.	2%[9.04 µM]	.	-1%	.	.
COc1ccc(-c2ccc3[nH]c4c(c3c2)CCN2C(=O)[C@@H]([C@H](C)O)[C@@H](N(C)C(=O)Nc3ccccc3)C[C@@H]42)cc1	23µM*	13µM*	?	6.5µM*	16µM*	-103%
CCN(CC)S(=O)(=O)c1ccc2c(c1)N(CC(=O)Nc1ccc(NC(C)=O)cc1)C(=O)CO2	6%	3%	14%	-17%	4%	-2%
O=C(Nc1cc(NC(=O)c2ccccc2Cl)ccc1Cl)c1ccccc1	.	?	0%	21µM*	.	-25%
COc1ccc(N=Cc2ccccc2O)cc1	-13%	-7%	-6%	-7%	-22%	-9%
Cc1ccc(C)c(C(=O)Nc2ccncc2)c1	-3%	4%	-18%	-12%	-5%	3%
CC1SC(C)C(=O)N(CC(=O)NC2CCCCC2)C1=O (stereo not drawn)	5%	11%	2%	11%	21%	-2%
SMILES	HT1080-NT tox	TDP1 cell CPT	TGFb SMAD3 inh	TDP1 cell noCPT	HT1080 IDH1KD tx	HepG2 tox
Cc1ccc(-c2ccc(=O)n(Cc3c(F)cccc3Cl)n2)cc1	-12%	?	?	18µM*	-8%	-9%
COc1ccc(-c2ccc(C(C)=O)cc2)cc1C1C2C=CCC(C)C2C(=O)N1Cc1ccccc1 (stereo not drawn)	.	.	-2%	.	.	3%
CCOC(=O)c1c2c3c(cccc3n(C)c1=O)C(=O)c1ccccc1-2	-19%	?	2%	?	-20%	-6%
COc1ccc(CCNC(=O)c2cc3c(=O)n4ccccc4nc3n(Cc3ccco3)c2=N)cc1OC	14%	21µM*	-17%	13µM*	9%	-17%
COc1ccc(/C=C/C(=O)C(C(N)=O)=C2SCCS2)cc1	-11%	?	?	?	-25%	-8%
CC1CC(C)CN(C(=O)CCCNC(=O)c2ccc(Cl)cc2)C1 (stereo not drawn)	-7%	-18%	-17%	-1%	-6%	2%
NC1=NC[C@H](Cc2ccccc2)N1CCc1cccc(F)c1	2%	13µM*	-29%	12µM*	-3%	-3%
S=C(Nc1ccccc1)Nc1ccccc1Br	-30%	3%	1%	3%	8%	1%
CCOC(=O)c1[nH]c(C)c(CCC(=O)Nc2ccccc2C(=O)OC)c1C	.	13µM*	0%	16µM*	.	6%
CN1/C(=C\C(=O)COc2ccc3c(c2)OCO3)C(C)(C)c2ccccc21	-22%	8.2µM*	?	8.2µM*	-28%	-3%
O=c1[nH]c(C2CCN(S(=O)(=O)c3ccccc3F)CC2)nc2c1nnn2Cc1ccc2c(c1)OCCO2	7%	?	7%	-29%	13%	-8%
CCCC(C(=O)NC(C)(C)C)N(CC1CCCO1)C(=O)CNS(=O)(=O)c1ccc(F)cc1 (stereo not drawn)	16%	-20%	3%	-10%	-10%	0%
Cc1cc(C)cc(C(=O)NC(=S)Nc2cccnc2)c1	6%	-1%	-8%	0%	2%	2%
